Test results reported in ChEMBL document CHEMBL3433997, “St. Jude Leishmania screening dataset” (2016).
Where “and” joins values, the source holds several entries; their conditions need not be identical. Equal values may be shown once.

Legend:
Assay type in all cases: functional
[1] = molecular target: Solute carrier family 2, facilitated glucose transporter member 1 (Homo sapiens) (UniProt P11166); assay: ST_JUDE_LEISH: Cytotoxicity at 2uM final concentration against transgenic Leishmania Mexicana promastigotes LmGLUT1 that are glucose transport deficient and complemented with the human glucose transporter GLUT1. Activity is measured by DNA content using SYBR green in vitro
[2] = molecular target: Hexose transporter 1 (Plasmodium falciparum) (UniProt O97467); assay: ST_JUDE_LEISH: Cytotoxicity at 2uM final concentration against transgenic Leishmania Mexicana promastigotes LmPfHT that are glucose transport deficient and complemented with the Plasmodium falciparum hexose transporter. Activity is measured by DNA content using SYBR green in vitro
[3] = molecular target: Glucose transporter (Leishmania mexicana) (UniProt O61059); assay: ST_JUDE_LEISH: Cytotoxicity at 2uM final concentration against transgenic Leishmania Mexicana promastigotes LmGT2 that are glucose transport deficient and complemented with the L. Mexicana glucose transporter 2. Activity is measured by DNA content using SYBR green in vitro

Chain of Solute carrier family 2, facilitated glucose transporter member 1 (Homo sapiens) (P11166 whole entry): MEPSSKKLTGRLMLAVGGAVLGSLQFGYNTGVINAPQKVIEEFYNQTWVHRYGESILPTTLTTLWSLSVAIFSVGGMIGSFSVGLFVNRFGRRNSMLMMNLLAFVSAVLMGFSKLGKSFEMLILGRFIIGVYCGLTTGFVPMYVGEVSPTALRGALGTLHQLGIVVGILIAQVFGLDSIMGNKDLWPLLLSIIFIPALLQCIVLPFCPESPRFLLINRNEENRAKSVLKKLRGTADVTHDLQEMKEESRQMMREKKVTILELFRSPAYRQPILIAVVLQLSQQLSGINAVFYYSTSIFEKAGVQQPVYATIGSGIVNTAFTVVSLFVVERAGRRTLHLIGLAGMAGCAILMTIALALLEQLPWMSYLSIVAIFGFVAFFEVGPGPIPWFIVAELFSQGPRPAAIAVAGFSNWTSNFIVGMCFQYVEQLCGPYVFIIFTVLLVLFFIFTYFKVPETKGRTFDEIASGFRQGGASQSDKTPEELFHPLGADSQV

Structure (SMILES): CN(C)[C@@H]1C(O)=C(C(N)=O)C(=O)[C@@]2(O)C(O)=C3C(=O)c4c(O)ccc(C#Cc5ccccn5)c4C[C@H]3C[C@@H]12
- inhibition [1]: 1.83%
- inhibition [2]: -0.62%
- inhibition [3]: 0.74%

Structure (SMILES): O=C(Nc1ccc(F)cc1)NC1CCN(c2ccnc3cc(Cl)ccc23)CC1
- inhibition [1]: 3.63%
- inhibition [2]: 3.1%
- inhibition [3]: 1.68%

Structure (SMILES): COc1ccc(-c2nonc2NC(=O)c2cccc(Cl)c2)cc1OC
- inhibition [1]: 4.3%
- inhibition [2]: 1.03%
- inhibition [3]: 1.34%

Structure (SMILES): COc1ccc(NC(=O)N2CCCN(CCCCCNC(=O)/C=C/c3ccc(C(F)(F)F)cc3)CC2)cc1Cl
- inhibition [1]: -0.26%
- inhibition [2]: -1.14%
- inhibition [3]: 2.8%

Structure (SMILES): CN1CCN(Cc2cc3cc(NC(=O)/C=C/c4ccc(Cl)cc4)ccc3s2)CC1
- inhibition [1]: 4.5%
- inhibition [2]: 0.55%
- inhibition [3]: 1.01%

Structure (SMILES): O=C(/C=C/c1ccc(Cl)c(Cl)c1)NCCCCCN1CCC(c2c[nH]c3ccccc23)C(O)C1 (stereo not drawn)
- inhibition [1]: 0.14% and 4.45%
- inhibition [2]: 0.8% and 4.3%
- inhibition [3]: 2.14% and 3.3%

Structure (SMILES): CCCCCCN1CCC(NCc2cccc3ccccc23)CC1
- inhibition [1]: 7.18%
- inhibition [2]: 12.1%
- inhibition [3]: 13.7%

Structure (SMILES): O=c1cc(NCCCNCc2sc(Br)c(Br)c2Br)[nH]c2ccccc12
- inhibition [1]: 10.5%
- inhibition [2]: 9.87%
- inhibition [3]: 10.4%

Structure (SMILES): CCc1ccc(CN2CCC(NC(=O)c3ccc(-c4ccc(N(C)C)cc4)s3)CC2)cc1
- inhibition [1]: 2.04%
- inhibition [2]: 1.82%
- inhibition [3]: 6.05%

Structure (SMILES): Cc1ccc2[nH]c(-c3cc(-c4cccc(CCN5CCOCC5)c4)cnc3N)nc2c1
- inhibition [1]: 4.66%
- inhibition [2]: 5.93%
- inhibition [3]: 1.19%

Structure (SMILES): COc1cc(NC(=O)Nc2ccnc3ccccc23)cc(OC)c1
- inhibition [1]: 0.62%
- inhibition [2]: -0.6%
- inhibition [3]: 1.16%

Structure (SMILES): CC(CCCCC(=O)Nc1ccc(C(F)(F)F)cc1)NCC(O)c1cccc(Cl)c1 (stereo not drawn)
- inhibition [1]: 1.04%
- inhibition [2]: -0.95%
- inhibition [3]: 1.56%

Structure (SMILES): CCCc1cc(NCC)nc(Nc2ccc(F)cc2)n1
- inhibition [1]: 15.6%
- inhibition [2]: 6.64%
- inhibition [3]: 3.2%

Structure (SMILES): O=C(/C=C/c1ccc(Cl)c(Cl)c1)NCCCCCN1CCCC(C(=O)Nc2cccc(Cl)c2)C1 (stereo not drawn)
- inhibition [1]: 3.89%
- inhibition [2]: 2.5%
- inhibition [3]: 1.07%

Structure (SMILES): Cc1cc(-c2nc3ccc(CN4CCN(C)CC4)cc3[nH]2)nn1Cc1cc(Cl)ccc1OCc1ccccc1
- inhibition [1]: 3.84%
- inhibition [2]: 3.27%
- inhibition [3]: 2.54%

Structure (SMILES): CC(C)(C)c1ccc(NC(=O)c2ccc(CN3CCCN(CC4CCCCC4)CC3)cc2)cc1
- inhibition [1]: 3.27%
- inhibition [2]: 1.6%
- inhibition [3]: 5.35%

Structure (SMILES): COc1ccc(CNCCCCCCCNCc2ccc(Cl)c(Cl)c2)cc1Cl
- inhibition [1]: 5.86%
- inhibition [2]: 4.67%
- inhibition [3]: 2.7%

Structure (SMILES): Oc1cc(Nc2ccnc3cc(I)ccc23)ccc1F
- inhibition [1]: 1.98%
- inhibition [2]: -0.07%
- inhibition [3]: 0.37%

Structure (SMILES): Cc1ccc(Cc2cccc3nc(N)nc(N)c23)cc1
- inhibition [1]: 1.2%
- inhibition [2]: 0.71%
- inhibition [3]: -0.6%

Structure (SMILES): COc1ccc(C[C@H](N)C(=O)N[C@H]2[C@@H](O)[C@H](n3cnc4c(N(C)C)ncnc43)O[C@@H]2CO)cc1
- inhibition [1]: 3.7% and 0.1%
- inhibition [2]: 1.9% and 3.79%
- inhibition [3]: 3.16% and 2.8%

Structure (SMILES): COc1ccc(S(=O)(=O)NCCC2CCN(CCCCCNC(=O)C=Cc3ccc(Cl)c(Cl)c3)CC2)cc1
- inhibition [1]: 2.06%
- inhibition [2]: 2.12%
- inhibition [3]: 1.49%

Structure (SMILES): Cc1cc2nc(-c3ccc(/C=C/C(=O)NC4CCCCC4)cc3)[nH]c2cc1C
- inhibition [1]: 0.61%
- inhibition [2]: 1.82%
- inhibition [3]: 1.51%

Structure (SMILES): Oc1ccc(Nc2nc(NCC3CCCO3)c3ccccc3n2)cc1 (stereo not drawn)
- inhibition [1]: 7.56%
- inhibition [2]: 6.25%
- inhibition [3]: 1.86%

Structure (SMILES): C=CCOC(=O)N1CCC(CNCc2cccc(-c3ccc(-c4nc5ccccc5[nH]4)s3)c2)C1 (stereo not drawn)
- inhibition [1]: 1.51%
- inhibition [2]: 1.79%
- inhibition [3]: 1.26%

Structure (SMILES): CCCCCCCC(=O)N[C@@H](Cc1ccccc1)C(=O)N[C@H](C(=O)O)C(C)C
- inhibition [1]: 2.54%
- inhibition [2]: 1.23%
- inhibition [3]: 2.59%

Structure (SMILES): CN(C)C1CCN(CC#Cc2cc3ncnc(Nc4ccc(OCc5cccc(F)c5)c(Cl)c4)c3s2)CC1
- inhibition [1]: 1.79%
- inhibition [2]: 0.49%
- inhibition [3]: 2.9%

Structure (SMILES): O=C(Nc1ccc(Cl)c(Cl)c1)Nc1ccc2nccc(N3CCN(Cc4ccccc4)CC3)c2c1
- inhibition [1]: 3.7%
- inhibition [2]: 0.94%
- inhibition [3]: 3.64%

Structure (SMILES): COc1ccc(C(=O)Nc2ccc(-c3nc4cc(C)ccc4[nH]3)cc2)cc1OC
- inhibition [1]: 3.99%
- inhibition [2]: 2.08%
- inhibition [3]: 3.84%

Structure (SMILES): Nc1ccc2nc(C=Cc3ccc(Cl)cc3)[nH]c2c1
- inhibition [1]: 3.56%
- inhibition [2]: 3.93%
- inhibition [3]: 5.14%

Structure (SMILES): COc1ccccc1NC(=O)Nc1ccc(-c2cccc(-c3nc4ccccc4[nH]3)c2)cc1
- inhibition [1]: 3%
- inhibition [2]: 2%
- inhibition [3]: 3.27%

Structure (SMILES): Cc1noc(C)c1-c1ccc2c(Nc3ccccc3C(C)(C)C)c(C(=O)NCc3ccc(C(F)(F)F)cc3)cnc2c1
- inhibition [1]: 3.44%
- inhibition [2]: 5.41%
- inhibition [3]: 3.69%

Structure (SMILES): Cc1cc(NCCC(=O)NCCOc2ccccc2)nc(NCCOc2ccccc2)n1
- inhibition [1]: 3.09%
- inhibition [2]: -0.07%
- inhibition [3]: 0.08%

Structure (SMILES): CCNC(=O)CCc1cccc(Br)c1
- inhibition [1]: -1.73%
- inhibition [2]: -1.52%
- inhibition [3]: -1.62%

Structure (SMILES): CCn1cnc2c(N3CCCS3(=O)=O)cc(C(=O)N[C@@H](Cc3ccccc3)[C@H](O)CNC(C)(C)c3cccc(C(F)(F)F)c3)cc21
- inhibition [1]: 3.01%
- inhibition [2]: 2.45%
- inhibition [3]: 2.04%

Structure (SMILES): CCc1cc(Cc2cnc(N)nc2N)cc(CC)c1OC
- inhibition [1]: 2.48%
- inhibition [2]: 0.46%
- inhibition [3]: -1.28%

Structure (SMILES): CN1CCN(Cc2cccc(-c3ccc4c(Nc5ccc(F)cc5Cl)ccnc4c3)c2)CC1
- inhibition [1]: 4.11%
- inhibition [2]: 6.5%
- inhibition [3]: 3.82%
